Compound activity from PubChem.
The list is not random: actives were taken first. Their share in the collection is about 11%.
G9a inh: qHTS Assay for Inhibitors of Histone Lysine Methyltransferase G9a | G9a H3K9 monomethylation, AlphaScreen, 2 h | Potency, µM (titrated, usually from 102 µM), most hits filed as inhibitors | 350,000 tested, 8.8% active | AID 504332, 2011; note: nearly all actives have a fitted effect of over 75% in size
Target sequence (Q96KQ7 913-1193 limits assumed): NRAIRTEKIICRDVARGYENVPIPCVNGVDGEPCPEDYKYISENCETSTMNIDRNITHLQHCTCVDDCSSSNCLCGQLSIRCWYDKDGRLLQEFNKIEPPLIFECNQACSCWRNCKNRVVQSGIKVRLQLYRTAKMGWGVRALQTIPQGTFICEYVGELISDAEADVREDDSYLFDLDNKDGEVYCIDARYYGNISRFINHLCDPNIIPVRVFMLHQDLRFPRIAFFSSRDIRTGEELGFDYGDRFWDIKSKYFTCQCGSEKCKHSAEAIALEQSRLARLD
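Step 1: enzyme (final 20 nM) with compound, 15 min RT. Step 2: substrate peptide 500 nM and SAM 20 uM, 2 h RT. Step 3: anti-H3K9me1 antibody and AlphaScreen beads, 10 min, then plate read.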
Sfp PPTase inh: qHTS Assay for Inhibitors of Bacillus subtilis Sfp phosphopantetheinyl transferase (PPTase); Biochemical Sfp PPTase activity, qHTS; Potency, µM, actives largely listed as inhibitors; 310,000 tested, 3.5% active; 4'-phosphopantetheinyl transferase ffp (Bacillus subtilis), Q9F4F7;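 note: the enzyme is Sfp with the accession as filed and its product quenches rhodamine fluorescence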
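After 15 min at room temperature with compound, 15 nM Sfp received 5 uM rhodamine-CoA plus 12.5 uM BHQ-2-ybbR (50 mM Hepes pH 7.6, 10 mM MgCl2). Rate came from the fluorescence difference over 30 min, ex 525/em 598 nm.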
Coupling enz: qHTS Assay for Inhibitors of Fructose-1,6-bisphosphate Aldolase from Giardia Lamblia: Coupling assay counterscreen | coupling enzyme system counterscreen, AmpLite Red fluorescence | activity change, negative = inhibition, % at 58.2 µM, hits read low | 290,000 tested, 0.67% active | AID 2472, 2010; in the data active = activity change below about -30%
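Counterscreen lacking aldolase: glyceraldehyde-3-phosphate coupling-enzyme reagent preincubated 10 min at RT with compound (at 57.5 uM final), then substrate/coupling system with AmpLite Red added; fluorescence read at 525/598 nm after 20 min RT.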
Tau ThT inhib: qHTS for Inhibitors of Tau Fibril Formation, Thioflavin T Binding; Potency, µM (doses to about 57.4 µM), hits mostly inhibitors; 270,000 tested, 2.1% active; recombinant tau K18 P301L, heparin-induced fibrillization, ThT fluorescence; Microtubule-associated protein tau (Homo sapiens), P10636; note: nearly all actives have a fitted effect of over 55% in size
Target sequence (P10636 561-689 P618L limits assumed): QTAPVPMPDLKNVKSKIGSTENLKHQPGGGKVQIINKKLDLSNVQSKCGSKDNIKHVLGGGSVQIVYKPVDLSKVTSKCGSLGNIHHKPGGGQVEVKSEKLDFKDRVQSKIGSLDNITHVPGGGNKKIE
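K18 P301L tau (15 uM + 0.24 uM Alexa 594-tagged), heparin 20 uM, NaOAc pH 7, 6 h 37 C; ThT 30 uM, 1 h RT, ex 450/em 510 nm.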
Tau fluor cs: Counterscreen qHTS for Inhibitors of Tau Fibril Formation, Fluorescence Polarization | tau K18 P301L (four-repeat tau fragment) Alexa594 fluorescence, heparin fibrillization | Potency, µM (highest dose often 57.7 µM) | 280,000 tested, 0.93% active; note: nearly all actives have a fitted effect of over 55% in size
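Human K18 P301L tau (15 uM unlabeled plus 0.24 uM Alexa 594-labeled, final) in 100 mM sodium acetate pH 7 was mixed with compound and 20 uM heparin and incubated 6 hr at 37 C.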
Tau FP inhib: qHTS for Inhibitors of Tau Fibril Formation, Fluorescence Polarization; Microtubule-associated protein tau (Homo sapiens), P10636; K18 P301L tau heparin fibrillization, Alexa594 FP, 6 h; Potency, µM (highest dose often 57.7 µM), usual class: inhibitors; 280,000 tested, 0.39% active; note: nearly all actives have a fitted effect of over 55% in size
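Compound effects on tau fibrillization are measured by Alexa 594 fluorescence polarization (ex 555, em 632 nm). K18 P301L tau is used at 15 uM with 0.24 uM labeled tracer, and 20 uM heparin induces aggregation over 6 hr at 37 C.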
Numbers stand for hits; [ ] = remark or other dose. Unless noted, calls come from the whole dose curve; as a rule, active = well fitted curve in the direction sought with a large enough effect; inconclusive = small, poorly fitted or top-dose-only effect, or another doubt; inactive = no such curve, though single readings can be large; an effect the other way counts as inactive or inconclusive.

`O=C(O)/C=C/C(=O)Nc1ccc(Cc2ccc(NC(=O)/C=C/C(=O)O)cc2)cc1` gave G9a inh 44.7µM, Sfp PPTase inh inactive, Coupling enz inactive, Tau fluor cs inactive and Tau FP inhib inactive.
For Fc1ccccc1N1CCN(CC2CC3C=CC2C3)CC1 (centres undefined) the results were G9a inh 11.2µM, Sfp PPTase inh inactive, Coupling enz inactive, Tau ThT inhib inactive, Tau fluor cs inactive and Tau FP inhib inactive.
For Cc1csc(Nc2ccc(Cl)cc2)n1 the results were G9a inh 44.7µM, Sfp PPTase inh inactive, Coupling enz inactive, Tau ThT inhib inconclusive, Tau fluor cs inconclusive and Tau FP inhib inactive.
Cc1cc(C)c(NC(=O)c2cc3c(nc4sccn43)s2)c(C)c1 was read as G9a inh 50.1µM, Sfp PPTase inh inactive, Coupling enz inactive, Tau ThT inhib inactive, Tau fluor cs inactive and Tau FP inhib inactive.
Screening Cc1ccc(S(=O)(=O)CCC(=O)Nc2nnc(-c3ccco3)o2)cc1 returned G9a inh 25.1µM.
For CCOc1cc(N2CCOCC2)c(OCC)cc1NC(=O)CN1C(=O)NC(Cc2ccccc2)C1=O (centres undefined) the results were G9a inh inconclusive, Sfp PPTase inh inactive, Coupling enz inactive, Tau ThT inhib inactive, Tau fluor cs inactive and Tau FP inhib inactive.
For CC(=O)Nc1ccc(NC(=O)CN2C(=O)CN(C)C(=O)c3ccccc32)cc1 the results were G9a inh inactive, Tau ThT inhib inactive, Tau fluor cs inactive and Tau FP inhib inactive.
CCCCCSc1nc2sc3c(c2c(=O)n1-c1ccc(OC)cc1)CCN(C(C)=O)C3 was read as G9a inh 11µM, Tau ThT inhib inconclusive, Tau fluor cs inactive and Tau FP inhib inactive.
`CCOC(=O)c1c(C)oc2c1c(C(c1cccnc1)N1CCCCC1)c(O)c1ccccc12` (centres undefined) gave G9a inh inconclusive, Sfp PPTase inh inactive, Coupling enz -36, Tau ThT inhib inconclusive, Tau fluor cs inconclusive and Tau FP inhib inactive.
Screening COc1ccc(NC(=O)CN(C)CC(=O)NCC2CCCCC2)cc1 returned G9a inh 56µM.
Screening CCN(CC)c1ccc(NC(=O)CCS(=O)(=O)c2ccc(Br)cc2)c(C)c1 returned G9a inh 10µM, Sfp PPTase inh inactive and Coupling enz inactive.
`Cc1ccccc1OCC(=O)Nc1cccc(C(=O)OCc2cc(=O)n3c(C)csc3n2)c1` gave G9a inh inactive, Tau ThT inhib inconclusive, Tau fluor cs inactive and Tau FP inhib inactive.
`CN(C)c1cc2c(c(N(C)C)c1)C(=O)c1ccccc1C2=O` gave G9a inh 10µM, Sfp PPTase inh inconclusive, Coupling enz inactive, Tau ThT inhib inactive, Tau fluor cs inactive and Tau FP inhib inactive.
Cc1ccc(C)c(OCC(=O)Nc2ccccc2C(=O)N2CCOCC2)c1 was read as G9a inh 89µM and Sfp PPTase inh inactive.
For CCc1nnc(NC(=O)CSc2nnc(COc3ccccc3C)o2)s1 the results were G9a inh 50.1µM, Sfp PPTase inh inconclusive, Coupling enz inactive, Tau ThT inhib inconclusive, Tau fluor cs inactive and Tau FP inhib inactive.
CCCCOc1ccccc1Cn1c(=O)sc2ccccc21 was read as G9a inh inactive, Tau ThT inhib inactive, Tau fluor cs inactive and Tau FP inhib inactive.
C=CCn1c2ccccc2c2nnc(SCCN3CCOCC3)nc21 was read as Sfp PPTase inh inconclusive and Coupling enz inactive.
`CC(=O)c1c(C)[nH]c(C(=O)OCC(=O)Nc2sc3c(c2C#N)CCC(C)C3)c1C` (centres undefined) gave G9a inh inactive[12.7 µM], Sfp PPTase inh inactive, Coupling enz inactive, Tau ThT inhib inactive, Tau fluor cs inconclusive and Tau FP inhib inactive.
Screening Cc1ccc(NC2CC(=O)N(Cc3ccccc3)C2=O)cc1 (centres undefined) returned G9a inh inactive[2.33 µM], Sfp PPTase inh inactive, Coupling enz inactive, Tau ThT inhib inactive, Tau fluor cs inactive and Tau FP inhib inactive.
`CCS(=O)(=O)N1CCc2cc(C(=O)Nc3cc(OC)c(Cl)cc3OC)ccc21` gave G9a inh inactive, Tau ThT inhib inactive, Tau fluor cs inactive and Tau FP inhib inconclusive.
Screening COc1cccc(CN(C)C(=O)c2cccc(OCc3ccccc3)c2)c1 returned G9a inh inactive, Sfp PPTase inh inactive and Coupling enz inactive.
For CCOC(=O)Cc1csc(/C(=N/O)C(N)=O)n1 the results were G9a inh inconclusive, Sfp PPTase inh 40µM, Coupling enz inactive, Tau ThT inhib inactive, Tau fluor cs inactive and Tau FP inhib inactive.
COc1ccc(OC)c(S(=O)(=O)N2CC=C(c3c(C)n(CC(=O)N4CCCC4)c4ccccc34)CC2)c1 was read as G9a inh inconclusive, Tau ThT inhib inconclusive, Tau fluor cs inactive and Tau FP inhib inactive.
`COC(=O)c1ccc(NC(=O)CN2CCOCC2)cc1` gave G9a inh inactive, Sfp PPTase inh inactive, Coupling enz inactive, Tau ThT inhib inactive, Tau fluor cs inactive and Tau FP inhib inactive.
Screening CCC(=O)N1CCc2cc(S(=O)(=O)NC(Cc3ccccc3)C(=O)Nc3cccc(OC)c3)ccc21 (centres undefined) returned G9a inh inactive, Tau ThT inhib inactive, Tau fluor cs inactive and Tau FP inhib inactive.
Screening CS(=O)(=O)C1=NSC2=NC(=O)/C(=C\c3cccn3-c3ccccc3Cl)C(=N)N21 returned G9a inh 50µM, Sfp PPTase inh inactive, Coupling enz inactive, Tau ThT inhib inconclusive, Tau fluor cs inactive and Tau FP inhib inactive.
Screening Cc1cc(N2CCN(C)CC2)nc2ccc(NC(=O)Nc3ccc(F)cc3F)cc12 returned G9a inh inactive, Tau ThT inhib inconclusive, Tau fluor cs 16µM[quencher] and Tau FP inhib inconclusive.
For CC(=O)c1cccc(NC(=O)c2noc3c2CSc2ccccc2-3)c1 the results were G9a inh inactive, Tau ThT inhib inactive, Tau fluor cs inactive and Tau FP inhib inactive.
